Measurements published in PubChem BioAssay (NCATS).
Records with an inconclusive call do not appear. Active and inactive are the calls of the source. Calls follow the shape of the dose curve; as a rule, active = well fitted cell-killing curve with a large enough effect; inconclusive = small, poorly fitted or top-dose-only effect; inactive = flat fitted curve, though single readings scatter.

Test: Cell Viability - LYMP1-002 - Assay at 16 hr (AID 948)
Conditions: LYMP1-002 lymphoblastoid cell viability; series mostly up to 92.2 µM
Text: NIH Chemical Genomics Center [NCGC]
NIH Molecular Libraries Screening Centers Network [MLSCN]
National Institutes of Environmental Health Sciences [NIEHS]
National Toxicology Program [NTP]
We have developed a 1536-well cell-based assay for quantitative high throughput screening (qHTS) against a number of cell lines to determine in vitro cytotoxicity of small molecules. This particular assay uses a human lymphoblastoid cell line (LYMP1-002) purchased from Coriell Institute for Medical Research.
NCGC Assay Protocol Summary:
The CellTiter-Glo luminescent cell viability assay (Promega) is a homogeneous method to measure the number of viable cells in culture. The end point readout of this assay is based on quantitation of intracellular ATP, an indicator of metabolic activity, using the luciferase reaction. Luciferase catalyzes the oxidation of beetle Luciferin to oxyluciferin and light in the presence of ATP. The luminescent signal is proportional to amount of ATP present.
Using the CellTiter-Glo luminescent cell viability assay, the amount of cellular ATP was measured in the lymphoblastoid cell line with complete culture medium following compound treatment for 16 hours. The assay was performed in opaque white Kalypsys 1536-well plates. In the screen, tetraoctylammonium bromide was used as positive control. Library compounds were measured for their ability to cause acute toxicity in the cell line, as reflected by a decrease in intracellular ATP levels, in a concentration-dependent manner. […] AC50 values were determined from concentration-response data modeled with the standard Hill equation.
qHTS protocol for CellTiter Glo lymphoblastoid cellular assay
[Step] [Parameter] [Value] [Description]
1. Reagent; 5 uL; 2500 lymphoblastoid cells/well
2. Time; 5 hr; 37 C incubation
4. Controls; 23 nL; Tetraoctylammonium bromide 6.4pM to 92 uM
5. Time; 16 hr; 37 C incubation
6. Reagent; 5 uL; CellTiter Glo reagent
7. Time; 30 min; Room Temperature
8. Detection; Luminescence; Viewlux plate reader
Keywords: cell viability, cytotoxicity, lymphoblastoid cell line, luminescence, NTPHTS, NTPHTS_NCGC, NIEHS, DSSTox, MLSMR, MLSCN, NIH Roadmap, qHTS, NCGC

SMILES	outcome
CC(=O)[C@H]1CC[C@H]2[C@@H]3CCC4=CC(=O)CC[C@]4(C)[C@H]3CC[C@]12C	inactive
c1ccc2c(c1)-c1cccc3cccc-2c13	inactive
CCOC(=O)c1ccccc1N	inactive
CC(C)COC(=O)c1ccccc1C(=O)OCC(C)C	inactive
COC1=CC(=O)OC(CCc2ccc3c(c2)OCO3)C1 (centres undefined)	inactive
c1ccc(Nc2ccc3ccccc3c2)cc1	inactive
CCOc1cc(C=O)ccc1O	inactive
O=Cc1ccccc1	inactive
CC(=O)/C=C/c1ccccc1	inactive
Oc1c(Cl)c(Cl)c(Cl)c(Cl)c1Cl	inactive
Cc1ccccc1O	inactive
CC(C)(c1ccc(OCC2CO2)cc1)c1ccc(OCC2CO2)cc1 (centres undefined)	inactive
COC(=O)c1ccccc1C(=O)OC	inactive
Oc1ccccc1Cl	inactive
